For seven compounds, Potency and outcome results are on record in PubChem BioAssay (Tox21).

Test [1] in a line: qHTS assay to identify small molecule antagonists of the estrogen receptor alpha (ER-alpha) signaling pathway using the BG1 cell line in the presence of 0.1 nM 17-beta-estradiol - cell viability counter screen (AID 1259241). Also: nearly all actives have a fitted effect of over 40% in size. Also: potency is read from the fitted curve at half-maximal effect. The essentials: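 VM7Luc4E2, 4,000 cells/well, phenol red-free medium + 10% charcoal-stripped FBS; 24 hr plating; cpd + 0.1 nM E2 final, 22 hr 37C/5% CO2; CellTiter-Fluor 30 min, fluorescence.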
For orientation: In qHTS, concentration-response curves come from the screen itself.

Test [2] in a line: qHTS assay to identify small molecule antagonists of the androgen receptor (AR) signaling pathway using the MDA cell line in the presence of 0.5 nM R1881 - cell viability counter screen (AID 1259242). Also: nearly all actives have a fitted effect of over 45% in size. Also: potency is read from the fitted curve at half-maximal effect. The essentials:
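Fluorescence from CellTiter-Fluor, which reports protease activity of live cells, was read 30 min after reagent addition to MDA-kb2 cells that had been incubated 16 hr with compound and 0.5 nM R1881.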

For test [3], the target named is Estrogen receptor (Homo sapiens) (UniProt P03372). Nature of the test: qHTS assay to identify small molecule antagonists of the estrogen receptor alpha (ER-alpha) signaling pathway using the BG1 cell line in the presence of 0.1 nM 17-beta-estradiol (AID 1259244). Also: nearly all actives have a fitted effect of over 50% in size. Also: potency is read from the fitted curve at half-maximal effect. The essentials:
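Quantitative high-throughput screen in VM7Luc4E2 cells: compound plus 0.1 nM E2 (final), 22 h, 37C, 5% CO2; ONE-Glo added, 30 min room temperature, luminescence measured.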

The nature of test [4]: qHTS assay to identify small molecule HDAC inhibitors (AID 1259364). Also: top concentration of the series differs between compounds; nearly all actives have a fitted effect of over 45% in size. Summed up:
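Endogenous HDAC class I/II activity was measured in wild-type HCT-116 cells by HDAC-Glo luminescence after 2 h compound treatment.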

Test [5] is described as follows: qHTS assay to identify small molecule HDAC inhibitors - cell viability counter screen (AID 1259365). Also: series mostly up to about 92 µM; nearly all actives have a fitted effect of over 50% in size. Summed up:
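Luminescence from CellTiter-Glo, developed 30min at room temperature, reports viability of wild-type HCT-116 cells treated 2hr with compounds at 37 C and 5% CO2 after overnight plating.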

Test [6] can be described thus: qHTS assay to identify small molecule agonists of the sonic hedgehog signaling (Shh) pathway - cell viability counter screen (AID 1259366). Also: nearly all actives have a fitted effect of over 50% in size. Also: potency is read from the fitted curve at half-maximal effect. The essentials:
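Cytotoxicity counter screen run in the same wells as the Shh reporter assay. NIH/3T3 cells carrying a Gli1 response element–driven luciferase were treated with DMSO-dissolved compounds for 24hr, and live-cell protease activity was measured with CellTiter-Fluor.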

Test [7] is described as follows: qHTS assay to identify small molecule antagonists of the sonic hedgehog signaling (Shh) pathway - cell viability counter screen (AID 1259367). Also: nearly all actives have a fitted effect of over 55% in size. Also: potency is read from the fitted curve at half-maximal effect. Summed up:
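Seed 3T3 Gli1-Luc cells at 2,000 per well; incubate 4 hr; add compound in DMSO, then conditioned medium; incubate at 37C with 5% CO2; add CellTiter-Fluor after 23 hr; read fluorescence 1 hr later.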

Test [8] is described as follows: qHTS assay to identify small molecule agonists of the sonic hedgehog signaling (Shh) pathway (AID 1259368; calls by dose curve;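 also: NIH/3T3-derived 3T3Gli1-Luc cells carrying a stable Gli1-driven firefly luciferase reporter; series mostly up to about 92 µM; nearly all actives have a fitted effect of over 15% in size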). Summed up:
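Luminescent signal was taken as a measure of Gli1-controlled luciferase expression in stably transfected NIH/3T3-derived cells that had been treated for 24 hr with compounds delivered in DMSO.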

The nature of test [9]: qHTS assay to identify small molecule antagonists of the sonic hedgehog signaling (Shh) pathway (AID 1259369; calls by dose curve; also: nearly all actives have a fitted effect of over 45% in size; also: potency is read from the fitted curve at half-maximal effect). Summed up:
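Screening used 3T3Gli1-Luc cells at 2,000 per well, compounds delivered in DMSO, and conditioned medium as agonist stimulus; plates incubated 24hr at 37 C and 5% CO2 before a 30min luciferase step.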

In test [10] the target is Estrogen receptor beta (Homo sapiens) (UniProt Q92731). Nature of the test: qHTS assay to identify small molecule agonists of the estrogen receptor beta (ER-beta) signaling pathway (AID 1259377; active = well fitted activation curve with a large enough effect in the signal ratio in the repeat runs, not every such curve was filed as active; the % refers to the signal ratio). The essentials: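 HEK293T ER-beta-UAS-bla; 2% charcoal-stripped FBS; cells pre-incubated 6 hr, compound 16 hr, 37C/5% CO2; LiveBLAzer B/G FRET substrate 2 h RT; fluorescence intensity read.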
Sequence of Estrogen receptor beta (Homo sapiens) (Q92731 whole entry, looked up): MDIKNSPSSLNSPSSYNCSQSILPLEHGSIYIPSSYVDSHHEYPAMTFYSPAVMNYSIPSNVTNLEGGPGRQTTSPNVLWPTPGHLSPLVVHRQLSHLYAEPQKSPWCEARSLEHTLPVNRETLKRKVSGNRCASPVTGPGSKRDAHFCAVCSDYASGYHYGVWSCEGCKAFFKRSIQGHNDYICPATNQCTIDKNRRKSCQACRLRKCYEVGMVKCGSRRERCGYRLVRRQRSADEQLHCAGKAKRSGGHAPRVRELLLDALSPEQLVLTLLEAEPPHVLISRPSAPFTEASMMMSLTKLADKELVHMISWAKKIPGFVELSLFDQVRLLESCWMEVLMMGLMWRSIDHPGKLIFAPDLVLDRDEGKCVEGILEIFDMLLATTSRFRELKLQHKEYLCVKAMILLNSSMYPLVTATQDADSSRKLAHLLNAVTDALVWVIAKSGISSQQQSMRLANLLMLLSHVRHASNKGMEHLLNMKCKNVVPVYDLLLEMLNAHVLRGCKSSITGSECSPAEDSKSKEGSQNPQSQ

Test [11] has the same target. Kind of test: qHTS assay to identify small molecule antagonists of the estrogen receptor beta (ER-beta) signaling pathway (AID 1259378; active = well fitted inhibition curve with a large enough effect in the signal ratio in the repeat runs, not every such curve was filed as active; the % refers to the signal ratio; also: potency is read from the fitted curve at half-maximal effect). The essentials: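 ER-beta-UAS-bla HEK293T cells in 2% charcoal-stripped FBS medium treated with compound plus 1nM final 17-beta-estradiol for 16 hr at 37C. Beta-lactamase reporter read by FRET substrate fluorescence after 2 hours at room temperature.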

Test [12] can be described thus: qHTS assay to identify small molecule agonists of the androgen receptor (AR) signaling pathway in the presence of an antagonist - cell viability counter screen (AID 1259379). Also: nearly all actives have a fitted effect of over 25% in size. Also: potency is read from the fitted curve at half-maximal effect. Summed up:
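In MDA-kb2 cells (human breast carcinoma, MMTV-luciferase), compounds at 15 concentrations plus 3.0uM nilutamide; 16 hr, 37C, 0% CO2; CellTiter-Fluor fluorescence read for viability.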

Test [13] in a line: qHTS assay to identify small molecule agonists of the estrogen receptor beta (ER-beta) signaling pathway - cell viability counter screen (AID 1259380). Also: nearly all actives have a fitted effect of over 30% in size. Also: potency is read from the fitted curve at half-maximal effect. Summed up:
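Viability of ER-beta-UAS-bla HEK293T cells was determined by CellTiter-Glo luminescence following 16 hr treatment with test compounds at 37C.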

Test [14] in a line: qHTS assay to identify small molecule antagonists of the estrogen receptor beta (ER-beta) signaling pathway - cell viability counter screen (AID 1259382). Also: nearly all actives have a fitted effect of over 55% in size. Also: potency is read from the fitted curve at half-maximal effect. The essentials: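 Tox21 10K library tested in qHTS format on ER-beta-bla HEK293T cells stimulated with 1nM E2; 16 hr treatment at 37C. Same-well CellTiter-Glo luminescence served as the cell viability measure.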
The target of test [15] is Estrogen receptor (Homo sapiens) (UniProt P03372). Nature of the test: qHTS assay to identify small molecule agonists of the estrogen receptor alpha (ER-alpha) signaling pathway in the presence of an antagonist (AID 1259383; calls by dose curve; also: top concentration of the series differs between compounds; nearly all actives have a fitted effect of over 15% in size). Summed up: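 In VM7Luc4E2 cells, 4,000 per well, compounds at 15 concentrations were co-incubated 22hr at 37C with 10.0nM final ICI-182,780. Luminescence from the stably transfected 4×ERE-luciferase reporter was recorded 30min after ONE-Glo addition.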
Sequence of Estrogen receptor (Homo sapiens) (P03372 whole entry, looked up): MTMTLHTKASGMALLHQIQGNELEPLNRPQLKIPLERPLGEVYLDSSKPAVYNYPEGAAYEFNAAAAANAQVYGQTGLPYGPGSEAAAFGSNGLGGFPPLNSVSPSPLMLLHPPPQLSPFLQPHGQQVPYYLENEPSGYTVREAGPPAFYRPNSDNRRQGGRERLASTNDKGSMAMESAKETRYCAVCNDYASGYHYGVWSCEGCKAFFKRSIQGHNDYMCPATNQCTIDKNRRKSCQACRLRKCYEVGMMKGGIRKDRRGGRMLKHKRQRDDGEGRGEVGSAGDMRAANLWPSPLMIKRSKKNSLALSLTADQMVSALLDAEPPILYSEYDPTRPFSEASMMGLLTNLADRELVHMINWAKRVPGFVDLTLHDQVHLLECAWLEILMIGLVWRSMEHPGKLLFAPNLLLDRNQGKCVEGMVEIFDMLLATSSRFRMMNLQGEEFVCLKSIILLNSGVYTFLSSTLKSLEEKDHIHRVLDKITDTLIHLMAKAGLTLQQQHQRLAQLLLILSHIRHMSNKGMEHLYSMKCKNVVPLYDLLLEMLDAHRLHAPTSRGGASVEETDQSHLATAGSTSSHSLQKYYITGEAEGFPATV

Test [16] can be described thus: qHTS assay to identify small molecule agonists or antagonists of the thyroid stimulating hormone receptor (TSHR) signaling pathway - wild type cell line counter screen (AID 1259384; calls by dose curve). Summed up:
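Wild-type Hek293 cells, 800/well, 18 h at 37C, then compound with Ro20-1724 for 30 min RT. cAMP by HTRF (cAMP-d2/anti-cAMP cryptate), 1 h RT, fluorescence read. 15 concentrations, triplicates.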

Test [17] in a line: qHTS assay to identify small molecule phospholipidosis (PLD) inducers (AID 1259344; active = well fitted curve in the direction sought with a large enough effect; an effect the other way counts as inactive or inconclusive). The essentials:
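Quantitative HTS in HepG2: compound plus LipidTOX Red dye for 24 h, paraformaldehyde fixation with Hoechst 33342, widefield high-content imaging; amiodarone as positive and DMSO as negative control.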

For test [18], the target named is Thyrotropin receptor (Homo sapiens) (UniProt P16473). Nature of the test: qHTS assay to identify small molecule antagonists of the thyroid stimulating hormone receptor (TSHR) signaling pathway (AID 1259385; calls by dose curve; also: nearly all actives have a fitted effect of over 20% in size). The essentials: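 TSHR-HEK293 cells (800/well) plated 18 h, then compounds with Ro20-1724 and TSH at 1.5 ng/mL final, 30 min at room temperature. cAMP quantified by HTRF (cAMP-d2/anti-cAMP-cryptate, 1 h); 15 concentrations in triplicate.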
Sequence of Thyrotropin receptor (Homo sapiens) (P16473 whole entry, looked up): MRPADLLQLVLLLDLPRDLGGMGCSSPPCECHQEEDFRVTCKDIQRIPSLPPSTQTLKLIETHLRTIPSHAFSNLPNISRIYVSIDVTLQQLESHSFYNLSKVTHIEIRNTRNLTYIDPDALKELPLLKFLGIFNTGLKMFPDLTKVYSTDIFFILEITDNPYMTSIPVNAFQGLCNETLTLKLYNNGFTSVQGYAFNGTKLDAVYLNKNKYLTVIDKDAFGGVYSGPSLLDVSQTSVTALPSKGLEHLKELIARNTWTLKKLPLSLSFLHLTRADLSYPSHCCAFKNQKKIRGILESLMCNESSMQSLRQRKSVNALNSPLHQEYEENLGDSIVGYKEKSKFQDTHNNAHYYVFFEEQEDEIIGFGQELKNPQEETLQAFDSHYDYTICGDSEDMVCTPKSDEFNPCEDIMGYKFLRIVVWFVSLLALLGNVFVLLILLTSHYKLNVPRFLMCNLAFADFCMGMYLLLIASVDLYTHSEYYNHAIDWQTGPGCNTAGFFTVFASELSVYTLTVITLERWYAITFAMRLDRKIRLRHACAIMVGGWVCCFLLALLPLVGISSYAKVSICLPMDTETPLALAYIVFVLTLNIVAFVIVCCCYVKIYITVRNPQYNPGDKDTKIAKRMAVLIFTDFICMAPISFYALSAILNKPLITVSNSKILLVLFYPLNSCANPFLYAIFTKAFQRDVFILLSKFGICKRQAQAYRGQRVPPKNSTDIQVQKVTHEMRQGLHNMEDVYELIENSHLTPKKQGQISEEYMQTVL

Records with an inconclusive call do not appear. Some compounds were tested as several samples or in several runs, with calls that do not always agree. Active and inactive are the calls of the source. Unless noted, calls follow the shape of the dose curve; as a rule, active = well fitted curve in the direction sought with a large enough effect in the repeat runs; inconclusive = weak or mixed curves; inactive = no such curve, though single readings can be large; an effect the other way counts as inactive or inconclusive.

In the case of `CCCCCCCC(=O)[O-].CCCCCCCC(=O)[O-].[Zn+2]`, the Potency result in test [1], in test [2], in test [3], in test [4], in test [5] and in [6] was “inactive” each time. The Potency result in test [7], in test [8], in test [9], in test [10], in [11] and in test [12] was “inactive” each time. Also, the Potency entry in test [13], in test [14] and in test [15] was “inactive” throughout.
`CCc1cc(Cc2cc(CC)c(N)c(CC)c2)cc(CC)c1N`: the Potency entry in [1], in test [2], in test [4], in test [5], in [6] and in test [7] was “inactive” throughout. In addition, the Potency result in test [8], in test [10] and in [15] was “inactive” throughout. The Potency in [3] is 54.5 µM (active); in test [9], 30.6 µM (active); in [13] it was 27.3 µM (active); in test [14], 48.6 µM (active). In addition, in test [16], the compound was called inactive.
In the case of `CN(C)[C@@H]1C(=O)C(C(N)=O)=C(O)[C@@]2(O)C(=O)C3=C(O)c4c(O)cccc4C[C@H]3C[C@@H]12`, the Potency entry in test [1], in test [2], in test [3], in test [4], in test [5] and in [6] was “inactive” in each case. The Potency entry in [7], in [8], in test [9], in test [12], in [13] and in test [14] was “inactive” in each case. For the same compound, the Potency entry in test [15] is “inactive”. Besides, in [16], the compound was classed as inactive.
In the case of `Cc1cccc(S(=O)(=O)O)c1C`, the Potency result in test [1], in [2], in test [3], in test [4], in test [5] and in test [6] was “inactive” throughout. Besides, the Potency entry in [7], in test [8], in test [10], in test [11], in [12] and in test [13] was “inactive” in each case. Besides, the Potency entry in test [14] and in [15] was “inactive” throughout. Besides, in test [16], the result was inactive.
For `COC(=O)C1=C(C)NC(C)=C(C(=O)OCC(C)C)C1c1ccccc1[N+](=O)[O-]` (stereo not given), the Potency result in test [1], in test [2], in test [17], in [4], in test [5] and in test [8] was “inactive” throughout. Also, the Potency result in test [12], in test [14], in [15] and in test [18] was “inactive” throughout. The Potency in test [3] is 48.6 µM (active) and inactive; in [6], 30.6 µM (active); in test [7], 61.1 µM (active); in test [9] it was 12.2 µM (active). Moreover, the compound was called inactive in [16].
Consider `Cc1onc(-c2ccccc2Cl)c1C(=O)N[C@@H]1C(=O)N2[C@@H]1SC(C)(C)[C@@H]2C(=O)O`, for which the Potency result in [1], in test [2], in test [3], in [17], in test [4] and in test [6] was “inactive” each time. For the same compound, the Potency entry in test [7], in [8], in [9], in test [10], in [11] and in test [12] was “inactive” each time. The Potency entry in test [13], in test [14], in test [15] and in test [18] was “inactive” each time. In test [16], the outcome was inactive.
As for `CC(C)(C)NC(=O)[C@@H]1C[C@@H]2CCCC[C@@H]2CN1C[C@@H](O)[C@H](Cc1ccccc1)NC(=O)[C@H](CC(N)=O)NC(=O)c1ccc2ccccc2n1`, the Potency in test [1] was 27.7 µM (active); in [2] it was 61.9 µM (active); in test [3], 61.9 µM (active); in test [6] it was 9.82 µM (active); in test [7], 13.9 µM (active); in test [11], 17.5 µM (active). The Potency in test [12] was 61.9 µM (active); in test [13], 55.2 µM (active); in test [14] it was 61.9 µM (active). Besides, the Potency result in test [17], in test [4], in test [5], in [8] and in test [15] was “inactive” throughout. Moreover, the compound was classed as inactive in test [16].
